Laboratory results: PubChem BioAssay
Active and inactive are the calls of the source. Unless noted, no rule for the calls is given here.

Assays:
[1] = resazurin metabolic signal in HepG2 cells – cell-based, resazurin fluorescence, 24 h, PK04 Diversity Set, profiling panel (AID 1172); conditions: HepG2 viability, higher = more signal
[2] = budding yeast growth changes without added modifier – OD600, strain BY4716, 24 h, basal condition, primary screen (AID 1173); conditions: S. cerevisiae BY4716 growth, OD600, 24 h; higher = more signal, called active from +8 up or from −8 down
[3] = viability profiling in MM1S myeloma cells – cell-based, resazurin fluorescence, basal, 24 h, PK04 Diversity Set, profiling panel (AID 1174); conditions: higher = more signal, called active from +8 up or from −8 down;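 also: MM1S multiple myeloma cell line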
[4] = molecular target: Dihydroorotate dehydrogenase (quinone), mitochondrial (Plasmodium falciparum (isolate 3D7)) (UniProt Q08210); assay: inhibition of P. falciparum DHODH – biochemical, C-terminal His tag, absorbance 600 nm, primary screen (AID 1175); conditions: PfDHODH enzyme, DCIP absorbance 600 nm; higher = more signal, called active from +8 up or from −8 down;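 also: recombinant parasite enzyme with a five histidine tag at its C terminus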
Sequence of Dihydroorotate dehydrogenase (quinone), mitochondrial (Plasmodium falciparum (isolate 3D7)) (Q08210 whole entry, looked up): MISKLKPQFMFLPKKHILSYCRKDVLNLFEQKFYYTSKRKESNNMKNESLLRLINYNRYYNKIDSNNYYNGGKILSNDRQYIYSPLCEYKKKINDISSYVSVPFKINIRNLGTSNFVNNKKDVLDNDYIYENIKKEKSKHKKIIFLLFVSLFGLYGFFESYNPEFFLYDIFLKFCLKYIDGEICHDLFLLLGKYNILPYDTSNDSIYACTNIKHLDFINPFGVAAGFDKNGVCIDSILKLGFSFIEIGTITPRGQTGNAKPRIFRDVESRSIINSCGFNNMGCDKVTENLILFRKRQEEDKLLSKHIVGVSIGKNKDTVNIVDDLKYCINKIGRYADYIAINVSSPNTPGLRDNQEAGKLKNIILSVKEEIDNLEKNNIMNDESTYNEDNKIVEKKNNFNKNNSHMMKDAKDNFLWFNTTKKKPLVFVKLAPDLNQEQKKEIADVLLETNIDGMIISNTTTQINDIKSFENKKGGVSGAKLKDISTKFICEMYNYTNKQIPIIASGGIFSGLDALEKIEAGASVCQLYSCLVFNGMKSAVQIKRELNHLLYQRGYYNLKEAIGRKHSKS

[5] = inhibition of PAO1 biofilm formation – strain PAO1, LB-PBS medium, absorbance 600 nm, primary screen (AID 1176); conditions: P. aeruginosa PAO1 growth/biofilm, A600, 12 h; higher = more signal
[6] = growth modulation of vineyard yeast isolate – strain RM11-1a, OD600, basal, 24 h, primary screen (AID 1177);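 also: cultures grown under basal conditions with no added stressor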; conditions: S. cerevisiae RM11-1a growth, OD600, 24 h; higher = more signal, called active from +8 up or from −8 down
[7] = growth of efflux-deficient E. coli DRC39 – strain DRC39, OD650, 24 h, E. coli filamentation inducers, primary screen (AID 1178);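 also: growth measured as culture turbidity by optical density at 650 nm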; conditions: E. coli DRC39 acrAB, higher = more signal, called active from +8 up or from −8 down
[8] = growth of efflux-deficient E. coli DRC39 – strain DRC39, OD650, 48 h, E. coli filamentation inducers, primary screen (AID 1179);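 also: screen aims at cell division blockers that make cells filament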; conditions: E. coli DRC39 delta-acrAB growth, higher = more signal, called active from +8 up or from −8 down
[9] = viability profiling in RPMI8226 myeloma cells – cell-based, resazurin fluorescence, basal, 24 h, PK04 Diversity Set, profiling panel (AID 1180); conditions: higher = more signal;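 also: RPMI8826 multiple myeloma cell line at 5000 cells per well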
[10] = molecular target: E3 ubiquitin-protein ligase XIAP (Homo sapiens) (UniProt P98170); assay: small molecules binding XIAP protein – biophysical, small-molecule microarray, fluorescence 635 nm, primary screen (AID 1181); conditions: higher = more signal;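 also: score merges 667 nm emission and signal to noise over triplicate slides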
Sequence of E3 ubiquitin-protein ligase XIAP (Homo sapiens) (P98170 whole entry, looked up, the tested form may be a part): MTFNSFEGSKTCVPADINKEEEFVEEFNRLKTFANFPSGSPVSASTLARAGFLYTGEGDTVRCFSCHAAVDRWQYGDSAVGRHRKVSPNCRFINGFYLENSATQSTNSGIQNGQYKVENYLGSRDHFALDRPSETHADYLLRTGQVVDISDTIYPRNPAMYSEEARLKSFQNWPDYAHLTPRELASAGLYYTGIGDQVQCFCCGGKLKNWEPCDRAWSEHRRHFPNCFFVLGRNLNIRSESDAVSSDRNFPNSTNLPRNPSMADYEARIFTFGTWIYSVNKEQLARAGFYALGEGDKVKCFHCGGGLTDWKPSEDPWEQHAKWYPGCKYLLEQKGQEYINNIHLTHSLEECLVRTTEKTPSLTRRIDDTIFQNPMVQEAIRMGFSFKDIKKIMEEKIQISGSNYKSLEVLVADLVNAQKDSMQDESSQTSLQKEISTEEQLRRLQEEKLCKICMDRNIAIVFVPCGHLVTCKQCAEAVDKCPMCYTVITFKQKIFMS

[11] = tested on: XIP peptide (Xip251-270) binding; assay: XIP fragment 251-270 binding compounds – biochemical, small-molecule microarray, fluorescence 635/667 nm, 0.1 µg/mL protein, primary screen (AID 1182); conditions: fluorescent protein binding, 635 nm, higher = more signal, called active from +8 up or from −8 down
XIP peptide (Xip251-270) = assay: compounds binding XIP fragment 251-270 – biochemical, small-molecule microarray, fluorescence 635/667 nm, 0.5 µg/mL protein, primary screen (AID 1183); conditions: fluorescence 635 nm, higher = more signal
[12] = blood-stage malaria parasite viability loss – strain 3D7, DAPI fluorescence, 100 nL, primary screen (AID 1184);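 also: parasites grown inside human red blood cells in medium with human serum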; conditions: P. falciparum 3D7 growth, 3 d, higher = more signal
[13] = molecular target: Homeobox protein Hox-A13 (Mus musculus) (UniProt Q62424); assay: disruptors of Hoxa13 oligonucleotide interaction – biochemical, fluorescence polarization, labeled oligonucleotide, primary screen (AID 1185); conditions: Hoxa13:DNA binding, 15 min, higher = more signal, called active from +8 up or from −8 down
Sequence of Homeobox protein Hox-A13 (Mus musculus) (Q62424 whole entry, looked up): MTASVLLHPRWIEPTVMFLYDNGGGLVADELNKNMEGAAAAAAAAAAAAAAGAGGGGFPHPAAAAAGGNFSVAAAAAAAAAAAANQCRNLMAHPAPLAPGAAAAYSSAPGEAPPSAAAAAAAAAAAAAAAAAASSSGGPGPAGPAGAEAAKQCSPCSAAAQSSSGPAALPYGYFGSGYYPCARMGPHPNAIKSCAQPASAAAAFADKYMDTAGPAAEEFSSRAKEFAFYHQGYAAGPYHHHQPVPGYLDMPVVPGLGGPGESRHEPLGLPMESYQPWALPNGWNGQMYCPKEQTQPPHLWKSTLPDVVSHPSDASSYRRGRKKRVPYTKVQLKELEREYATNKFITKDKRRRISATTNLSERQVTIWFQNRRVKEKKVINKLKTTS

[14] = blockers of DNA damage checkpoint Chk1 activation – imaging, HeLa, hydroxyurea, phospho-Chk1 antibody, percent positive cells, primary screen (AID 1186); conditions: hydroxyurea-induced phospho-Chk1 immunofluorescence imaging, higher = more signal
[15] = blockers of DNA damage checkpoint Chk1 activation – imaging, HeLa, hydroxyurea, phospho-Chk1 nuclear intensity, primary screen (AID 1187); conditions: hydroxyurea-induced phospho-Chk1 immunofluorescence imaging, higher = more signal

| SMILES | z-score [1] | z-score [2] | z-score [3] | composite z-score [4] | z-score [5] | z-score [6] | z-score [7] | z-score [8] | z-score [9] | composite z-score [10] | composite z-score [11] | composite z-score (XIP peptide (Xip251-270)) | z-score [12] | z-score [13] | z-score [14] | z-score [15] |
| --- | --- | --- | --- | --- | --- | --- | --- | --- | --- | --- | --- | --- | --- | --- | --- | --- |
| CC(=O)C1=CCC(c2ccccc2)N(S(=O)(=O)c2ccc(C)cc2)C1 (stereo not drawn) | -0.0399 | 0.832 (inactive) | -0.551 (inactive) | 0.746 (inactive) | 0.533 (inactive) | 0.227 (inactive) | 0.422 (inactive) | 0.0116 (inactive) | -0.809 | -0.0773 | 0.651 (inactive) | 0.473 | -1.33 | -3.89 (inactive) | 0.532 (inactive) | 0.216 (inactive) |
| COc1ccc(CCN2C(=O)[C@@]3(Cc4ccccc42)c2ccccc2C(=O)N(Cc2ccccc2Cl)[C@H]3c2ccc(CO)cc2)cc1 | -0.349 | -0.542 (inactive) | 0.249 (inactive) | -6.31 (inactive) | 1.57 (inactive) | 0.215 (inactive) | 0.157 (inactive) | 0.353 (inactive) | 0.314 | -0.142 | -0.227 (inactive) | 0.285 | -1.37 | -0.482 (inactive) | -0.214 (inactive) | -0.322 (inactive) |
| Cc1ccc(S[C@]2(C(=O)NCc3ccccc3)CC(=O)N(Cc3ccccc3Cl)[C@@H]2c2ccc(CO)cc2I)cc1 | 1.21 | -3.45 (inactive) | -3.03 (inactive) | -1.82 (inactive) | 0.531 (inactive) | -1.07 (inactive) | 0.321 (inactive) | 0.439 (inactive) | -2.02 | -0.136 | 0.935 (inactive) | 0.348 | -0.496 | -1.91 (inactive) | 0.0452 (inactive) | 0.0687 (inactive) |
| CCOC(=O)C[C@H]1[C@H](OC(=O)c2ccc(-c3ccccc3)cc2)[C@@H](NC(=O)c2ccc(-c3ccccc3)cc2)c2cc(OCCCO)ccc2N1C(=O)Cc1ccc(OC)cc1 | -0.0995 | 0.353 (inactive) | -0.26 (inactive) | -0.432 (inactive) | 0.432 (inactive) | 0.0873 (inactive) | 0.39 (inactive) | 0.372 (inactive) | -0.361 | -0.123 | -0.548 (inactive) | -0.057 | 0.555 | -1.54 (inactive) | -0.0323 (inactive) | 0.107 (inactive) |
| C=CCC(OC(C)=O)[C@@H]1[C@@H](N(Cc2cccc3ccccc23)C(=O)c2ccc(C)cc2)c2cc(OCCCO)ccc2N1C(=O)Cc1ccc(OC)cc1 (stereo partly drawn) | 1.36 | -2.29 (inactive) | 0.641 (inactive) | -1.6 (inactive) | 0.0186 (inactive) | -1.25 (inactive) | 1.59 (inactive) | 1.98 (inactive) | -0.203 | -0.086 | -0.262 (inactive) | -0.241 | -0.805 | -0.287 (inactive) | -0.446 (inactive) | -0.126 (inactive) |
| CCCCCN1CC=CC23O[C@@H]4/C=C\CCC(C)OC(=O)C4[C@H]2C(=O)N(CCCCCO)[C@@H]3C1=O (stereo partly drawn) | 0.58 | -1.12 (inactive) | 0.699 (inactive) | 0.121 (inactive) | 0.357 (inactive) | -1.01 (inactive) | 0.683 (inactive) | 0.389 (inactive) | 0.522 | -0.144 | -0.263 (inactive) | 0.0185 | -1.24 | -4.05 (inactive) | -0.464 (inactive) | 0.131 (inactive) |
| O=C1O[C@@H](c2ccccc2)[C@@H](c2ccccc2)N2[C@@H](c3ccc(O)cc3)[C@]3(C(=O)Nc4ccc(C#CC5(O)CCCCCC5)cc43)[C@@H](C(=O)N3CCCCCCC3)[C@H]12 | 0.366 | -0.479 (inactive) | -0.895 (inactive) | 0.916 (inactive) | 1.89 (inactive) | 0.141 (inactive) | -0.284 (inactive) | 0.38 (inactive) | -0.884 | 0.479 | 1.51 (inactive) | 0.855 | -0.667 | 1.7 (inactive) | -0.129 (inactive) | -0.0414 (inactive) |
| COc1ccc([Si](C)(C)[C@H]2[C@H](CC(=O)N(CCO)Cc3ccccc3)O[C@@]3(C(=O)N(Cc4cccc(N5CCC5=O)c4)c4ccccc43)[C@@H]2C)cc1 | -0.412 | -0.0113 (inactive) | -2.76 (inactive) | -1.19 (inactive) | 0.295 (inactive) | 1.17 (inactive) | 0.405 (inactive) | 0.169 (inactive) | -3.11 | 0.0259 | 0.0163 (inactive) | 0.281 | -2.84 | -2.16 (inactive) | -1.46 (inactive) | -1.2 (inactive) |
